# Hits are enriched below; roughly 4.2% of the tested compounds scored in any of these assays.
# Mtb betalactam – beta-lactam sensitization of Mtb H37Rv, H37Rv. AID 434955, 2010. inhibition, % at 25 µM. hit rate 0.27% among 330,000. M. tuberculosis H37Rv growth with meropenem, percent inhibition; call rule not given here;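 further: growth measured after seven days incubation then overnight dye step; 0% = bacteria only wells and 100% = bacteria with antibiotic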
# RecA intein inh – Mtb RecA intein splicing inhibitors, primary screen, biochemical, fluorescence, HTS; cell-free RecA intein splicing; inhibition, % (no concentration beside the values); hit rate 0.75% among 290,000; AID 2221, 2009; in the data active means inhibition above about 30%;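 further: 0% = vehicle wells and 100% = reference inhibitor control wells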
# FBA Mtb inh – Mtb FBA enzyme inhibitors, primary screen, biochemical, fluorescence, strain H37Rv | Fructose-bisphosphate aldolase (Mycobacterium tuberculosis (strain ATCC 25618 / H37Rv)), … | purified M. tuberculosis FBA, fluorescence read-out | inhibition, % at 1 µM | hit rate 2.3% among 360,000; in the data active means inhibition above about 27%;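 further: 0% = vehicle and 100% = reference inhibitor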
# Target sequence (P9WQA3 whole entry, looked up): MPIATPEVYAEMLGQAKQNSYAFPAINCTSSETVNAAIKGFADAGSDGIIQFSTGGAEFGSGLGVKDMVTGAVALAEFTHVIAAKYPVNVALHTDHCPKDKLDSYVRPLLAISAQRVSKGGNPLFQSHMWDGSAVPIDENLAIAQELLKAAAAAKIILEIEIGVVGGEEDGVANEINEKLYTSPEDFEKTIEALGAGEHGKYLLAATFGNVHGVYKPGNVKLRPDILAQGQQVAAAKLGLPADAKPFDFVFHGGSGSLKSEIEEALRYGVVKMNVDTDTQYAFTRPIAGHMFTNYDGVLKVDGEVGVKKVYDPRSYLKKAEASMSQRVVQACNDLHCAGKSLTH
# GDH-TPI inh – GDH-TPI coupling enzyme inhibitors, primary screen, artefact control for M. tuberculosis FBA inhibitor project, biochemical, absorbance, full deck | GDH-TPI coupled enzyme counterscreen, NADH absorbance | inhibition, % at 4.8 µM | hit rate 1.2% among 360,000 | AID 588335, 2011;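 further: 0% = DMSO wells and 100% = wells lacking the enzyme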
# CCHF vOTU inh – CCHFV vOTU protease inhibitors, primary screen, biochemical, Pep-AMC substrate, fluorescence | AID 651958, 2012 | inhibition, % at 11.5 µM | Crimean-Congo hemorrhagic fever virus L polyprotein viral ovarian tumor (vOTU) protease … | hit rate 0.55% among 370,000; further: 0% = vehicle wells with enzyme and 100% = no enzyme wells
# Active calls of the source: *; . = not tested or not shown; + = active, no number. Unless noted, no stated cut-off is given here; in the data, active means inhibition above about 30%; inactive means the rest.
SMILES,Mtb betalactam,RecA intein inh,FBA Mtb inh,GDH-TPI inh,CCHF vOTU inh
COCCn1c(C)cc(/C=C(\C#N)C(=O)OC(C)C(=O)Nc2ccc(NC(C)=O)cc2)c1C (configuration not stated),-3.0,-9.6,-0.2,38.5*,16.1
CN1CC=C(c2ccc(C(F)(F)F)cc2)N(c2ccccc2)C1=O,.,.,.,.,2.7
COc1cccc([C@H]2NC(=O)C/C=C/[C@@H](C)[C@@H](c3cccc(OC)c3)NC(=O)C/C=C/[C@H]2C)c1,.,.,.,.,2.7
O=C(OC12CCCN(C1)/C(=C/c1ccccc1)C2)c1cccc(F)c1 (configuration not stated),.,.,.,.,10.0
CCS(=O)(=O)C1=NN2C(=N)/C(=C\c3ccc(OC(=O)c4ccco4)c(OC)c3)C(=O)N=C2S1,4.3,25.4,-3.4,28.8,15.6
COC(=O)COc1ccc2c(=O)c(-c3ccccc3)coc2c1,99.9,-0.5,1.9,-11.5,-6.9
O=C(N/C(=C/c1ccc(Br)cc1)C(=O)N1CCOCC1)c1ccco1,-6.6,0.8,4.6,13.7,-1.0
COCc1c(C(=O)Nc2nnc(C3CC3)s2)oc2ccccc12,.,.,-1.2,44.0*,23.8
O=C(NN=Cc1ccc(N(CCCl)CCCl)cc1)c1cc(=O)[nH]c(=O)[nH]1,.,.,-2.6,49.6*,9.2
Cc1cc(C)n(C2CC(=O)N(c3ccccc3)C2=O)n1 (configuration not stated),5.1,4.5,0.2,-2.5,-5.8
COc1cc(-c2cc(C(=O)Nc3ccc(N4CCOCC4)cc3)c3ccccc3n2)cc(OC)c1OC,-3.7,-0.9,-1.6,42.5*,-0.2
CC(c1ccco1)N(C(=O)c1ccccc1NS(=O)(=O)c1ccc(Cl)c([N+](=O)[O-])c1)c1ccccn1 (configuration not stated),-2.1,25.2,2.8,32.1*,18.1
Cc1n[nH]c(C)c1S(=O)(=O)NC(C)Cc1ccccn1 (configuration not stated),.,.,.,.,4.1
COc1ccc(C2C=C(C)Nc3nc(SC)nn32)cc1 (configuration not stated),-6.7,-9.2,149.3*,20.1,-82.7
CCCn1c(O)c(N=NC(=O)CNC(=O)/C=C/c2ccc(OC)cc2)c2ccccc21,6.3,-0.9,-0.1,15.6,21.2
Cc1ccc(-n2c(C)cc(C=C(C#N)C#N)c2C)cc1,-8.3,0.1,-1.5,39.0*,11.0
CC(NCc1ccco1)C(=O)N1CCN(c2cccc(C(F)(F)F)c2)CC1 (configuration not stated),.,.,.,.,-2.4
CSc1ccc(/C=N/NC(=O)c2ccc(O)cc2)cc1,3.4,5.6,8.2,55.4*,6.7
COc1ccc2c(c1)CNC2CS(=O)(=O)NCc1ccccc1 (configuration not stated),.,.,.,.,-4.7
CNc1ccc(-c2ccccc2OC)cn1,.,.,114.2*,21.7,-31.4
CCCNC(=O)N1[C@@H](CO)[C@H](c2ccc(C3=CCCC3)cc2)[C@@H]1CN(CC)S(=O)(=O)c1ccccc1[N+](=O)[O-],.,.,.,.,4.3
O=c1nccc(Nc2ccccc2)[nH]1,3.3,-0.3,2.0,3.2,-4.1
COc1ccc(C(=O)N/N=C/c2ccc(OC)c(COc3ccccc3)c2)cc1,-15.0,1.6,3.9,36.5*,-4.2
Oc1ccc(C=NNc2nc3ccccc3s2)c(O)c1,.,.,-1.4,32.3*,0.8
Nc1ccc(C(=O)C(=O)c2ccc(N)cc2)cc1,-0.8,-0.6,1.4,38.3*,15.6
SMILES,Mtb betalactam,RecA intein inh,FBA Mtb inh,GDH-TPI inh,CCHF vOTU inh
Cn1ccc2c(-c3ccc(CO)cc3)cc3c(c21)C1CCC3O1 (configuration not stated),.,.,+,.,-46.4
O=c1cc(-c2ccc(O)cc2)oc2ccc(O)cc12,-4.7,3.3,3.6,37.4*,15.1
O=C(CSc1nnc(-c2cccnc2)n1-c1ccc(Cl)cc1)Nc1ccc(S(=O)(=O)Nc2nccs2)cc1,.,.,.,.,6.1
CC(=O)c1cc(-c2ccc3[nH]ccc3c2)c(=O)n2c1CCC2,.,.,.,.,-2.0
Cc1cc(C(=O)NCCN2CCOCC2)c2ccccc2n1,-7.7,.,3.8,14.6,6.7
N#Cc1ccc(C(=O)OCC(=O)N2CCN(C(=O)c3ccco3)CC2)cc1,0.8,.,-3.1,-1.4,5.6
Cc1[nH]nc2c1C(c1cc(Br)cs1)C(C#N)=C(N)O2 (configuration not stated),-1.9,53.1*,-0.8,14.7,11.8
CCOC(=O)c1cc(OC)c2cccc(CN3CCC(C)(C(=O)NCCOC)C3)c2c1 (configuration not stated),.,.,28.5*,20.4,.
COc1cccc(C(=O)N[C@H](C(=O)N2CCC[C@H]2C(=O)NCCc2ccccc2Cl)c2ccccc2)c1,.,.,.,.,3.2
COc1ccc(OCCCC(=O)OC(C)C(=O)Nc2ccc(S(N)(=O)=O)cc2)cc1 (configuration not stated),-10.9,-1.0,-0.1,-8.6,-5.3
O=C(Nc1ccccc1[N+](=O)[O-])NC1CCCCN(Cc2ccc(Cl)cc2)C1=O (configuration not stated),.,.,.,.,1.8
Cc1cc(C)cc(NC(=O)OC2CC3CC2[C@H]2CCCCN2[C@H]3Cc2ccccc2)c1 (some centres not stated),.,.,.,.,3.7
Nc1nnc(CC(=O)N/N=C\c2ccc(-c3cccc(Cl)c3)o2)s1,6.7,4.4,-2.6,33.1*,-1.1
CC(C)C[C@H]1COc2cccc(F)c2S(=O)(=O)N1Cc1cn(CCC2OCCCO2)nn1,.,.,.,.,-1.3
Cn1cnc([N+](=O)[O-])c1Sc1nnc(-c2cccnc2)n1C,53.2,38.7*,-1.1,0.3,-6.3
COC(=O)[C@]12C[C@H](CC(=O)N3CCN(C(=O)c4ccco4)CC3)C(=O)N(Cc3ccccc3)C1=C[C@H](C(C)C)O[C@@H]2C1CC1,.,.,.,.,3.8
COc1ccc(-c2cc(OC)c3ccccc3n2)cc1,17.2,7.0,22.8,9.3,-10.7
Oc1ccc(-c2[nH]ncc2-c2cnn(-c3ccccc3)c2)c(O)c1,-4.8,-1.1,-0.9,-1.2,15.1
CC(=C/c1ccc(C(C)C)cc1)/C=N/NC(=O)c1ccncc1,98.7,-4.4,-4.2,30.4,9.9
O=C(NC1CCCCN(Cc2ccc(Cl)cc2)C1=O)c1cccc2nsnc12 (configuration not stated),.,.,.,.,3.9
CN(C)C(=O)N1CCN(C(=O)[C@H](CCc2ccccc2)NC(=O)[C@H]2O[C@@H](n3cnc4c(N)ncnc43)[C@H](O)[C@@H]2O)CC1,.,.,.,.,-10.1
Nc1ccc(-c2nc3ccc(N)cc3s2)cc1,15.6,-42.3,+,47.4*,-421.8
O=C1CCCc2nc(N3CCCCC3)sc21,2.1,-1.1,0.7,32.5*,11.7
Cc1c(CC(=O)NCC(=O)NCC(=O)O)c(=O)oc2cc3c(cc12)CCC(C)(C)O3,-1.9,-3.4,194.0*,21.9,-159.0
Cc1ccc(Nc2cc(C)nc3c(C)cccc23)cc1,1.9,0.8,1.2,31.7*,9.7
CNC(=O)c1nnsc1S(=O)c1ccc(Cl)cc1 (configuration not stated),.,40.2*,2.3,4.8,1.9
COc1ccc([C@H]2CC(=O)C=C(c3ccc(NC(C)=O)cc3)C2)cc1OC,5.2,.,6.6,36.8*,8.3
